Measurements: PubChem BioAssay (NCATS)
Inconclusive results are not listed. A call without a number means that no potency is given here. A number with no mark means an inactive call. The source made the active and inactive calls. Calls come from the whole dose curve; as a rule, active = well fitted inhibition curve with a large enough effect; inconclusive = small, poorly fitted or top-dose-only effect; inactive = no such curve, though single readings can be large or run the other way. Where a SMILES comes first, the peptide text is derived from it. [ ]: non-standard residue; d: D form. PhLac = O=C(O)[CH](O)Cc1ccccc1; NMeV = CN[CH](C(=O)O)C(C)C

Experiments:
[1] = system: Zika virus NS2B-NS3 protease (unlinked complex); assay: Primary screen GU Rhodamine qHTS for Zika virus inhibitors: Unlinked NS2B-NS3 protease assay (AID 1347159); note: nearly all actives have a fitted effect of over 60% in size; note: potency is the fitted concentration of half-maximal effect
Summary of the method: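 A qHTS format was used, with compound concentrations ranging up to 114 microM. Each compound was preincubated with 25 nM NS2B-NS3 protease, and the substrate was then added at 1.5 microM. Curves were fitted with a 4-parameter Hill model.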

[2] = system: Zika virus NS2B-NS3 protease (linked construct); assay: Primary screen NINDS Rhodamine qHTS for Zika virus inhibitors (AID 1347160); note: nearly all actives have a fitted effect of over 55% in size
Summary of the method: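 Kinetic fluorescence (Ex 480 nm, Em 540 nm) over 15 min with 1.5 microM Rhodamine110 peptide and 25 nM linked protease.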

Q: `CC(C#N)C(C)O[C@@H]1O[C@H](CO)[C@@H](O)[C@H](O)[C@H]1O` (some centres not stated) was tested. Which Potency [1] did it give?
A: Its Potency is “inactive”.

Q: What about the Potency [2] of the same compound?
A: The Potency was “inactive”.

Q: How did the Potency [1] turn out when `O=C1N(CC2CCCCN2)CCN1c1ccccc1` (configuration not stated) was run?
A: Its Potency is “inactive”.

Q: What about the Potency [2] of the same compound?
A: Its Potency is “inactive”.

Q: Which Potency [1] does the source give for `Cc1cc(C)cc(NC(=O)Cc2ccc(OC(C)(C)C(=O)O)cc2)c1` here?
A: Its Potency is “inactive”.

Q: What about the Potency [2] of the same compound?
A: Its Potency is “inactive”.

Q: With `CCOC(=O)N1CCC(NCCNC(=O)c2ccccc2C)CC1` as the compound, how does the Potency [1] read?
A: The Potency was “inactive”.

Q: And the Potency [2]?
A: The Potency was “inactive”.

Q: With `CC1(C)CCCC2(C)C(CO)C3CCC2C31` (configuration not stated) as the compound, how does the Potency [1] read?
A: The Potency was “inactive”.

Q: And the Potency [2]?
A: The Potency was “inactive”.

Q: Which results are given for `CC1(CO)CC[C@]2(C(=O)O[C@@H]3O[C@H](CO)[C@@H](O)[C@H](O)[C@H]3O)CC[C@]3(C)C(=CCC4[C@@]5(C)C[C@H](O)[C@H](O[C@@H]6OC[C@@H](O)[C@H](O)[C@H]6O)[C@@](C)(CO)C5CC[C@]43C)C2C1` (some centres not stated)?
A: Potency [1]: inactive; Potency [2]: inactive

Q: For `COCC(=O)N1CCc2cc(-c3csc(NC(=O)c4cc(OC)cc(OC)c4)n3)ccc21`, which Potency [1] is on record?
A: Its Potency is “inactive”.

Q: What about the Potency [2] of the same compound?
A: Its Potency is “inactive”.

Q: Which results are given for `CC(C)[C@@H](C)/C=C/[C@@H](C)[C@H]1CC[C@H]2C3=CC=C4C[C@@H](O)CC[C@]4(C)[C@H]3CC[C@]12C`?
A: Potency [1]: inactive; Potency [2]: inactive

Q: What does the source list for `O=C(O[C@H]1[C@@H]2C=CO[C@@H](O[C@@H]3O[C@H](CO)[C@@H](O)[C@H](O)[C@H]3O)[C@@H]2[C@@]2(CO)O[C@@H]12)c1ccc(O)cc1`?
A: Potency [1]: inactive; Potency [2]: inactive

Q: How did the Potency [1] turn out when `CC(C)C(C(=O)N1CCCC1C(=O)O)N(C)C(=O)C(O)Cc1ccccc1` (configuration not stated) (H-[PhLac]-[NMeV]-Pro-OH; configuration not given here) was run?
A: The Potency was “inactive”.

Q: And the Potency [2]?
A: The Potency was “inactive”.

Q: What does the source list for `C/C=C(\C)C(=O)O[C@@H](C)[C@H]1CC[C@]2(O)C3CCC4C[C@@H](OC5CC(OC)C(OC6CC(OC)C(OC7CC(OC)C(OC8OC(C)C(OC9OC(CO)C(O)C(O)C9O)C(OC)C8O)C(C)O7)C(C)O6)C(C)O5)CC[C@]4(C)C3[C@H](O)[C@@H](O)[C@]12C` (some centres not stated)?
A: activity change, negative = inhibition [1]: -1.05% [at 19.1 µM]; activity change, negative = inhibition [2]: 6.1% [at 10.7 µM]

Q: How did the Potency [1] turn out when `CC(C)CC1(C(=O)OCc2ccc(O[C@@H]3O[C@H](CO)[C@@H](O)[C@H](O)[C@H]3O)cc2)CC(=O)OC(C(=O)O)CC(=O)OCC2OC(O1)C(OC(=O)/C=C/c1ccc(O)cc1)C(O)C2O` (some centres not stated) was run?
A: The Potency was “inactive”.

Q: What about the Potency [2] of the same compound?
A: Its Potency is “inactive”.

Q: `COc1cc(/C=C/C(=O)OC2[C@H](O)CC(O)(C(=O)O)C[C@H]2O)ccc1O` (some centres not stated) was tested. Which Potency [1] did it give?
A: The Potency was “inactive”.

Q: What about the Potency [2] of the same compound?
A: Its Potency is “inactive”.

Q: With `COc1cc([C@H]2OC[C@]3(OC(C)=O)[C@@H](c4ccc(O[C@@H]5O[C@H](CO)[C@@H](O)[C@H](O)[C@H]5O)c(OC)c4)OC[C@H]23)ccc1O` as the compound, how does the Potency [1] read?
A: The Potency was “inactive”.

Q: What about the Potency [2] of the same compound?
A: The Potency was “inactive”.

Q: What does the source list for `C=C1C(=O)OC2/C=C(\C)CC/C=C(\C(=O)O)CC/C=C(\C)CCC12` (configuration not stated)?
A: Potency [1]: inactive; Potency [2]: inactive

Q: Which Potency [1] does the source give for `CC(C)Nc1cc(-c2c[nH]c(C(=O)N[C@H](CO)c3cccc(Cl)c3)c2)c(Cl)cn1` here?
A: Its Potency is 44.7 µM (active).

Q: And the Potency [2]?
A: The Potency was “inactive”.

Q: `C[C@@H]1C/C=C/C=C\C=C\C=C\[C@H](O[C@@H]2O[C@H](C)[C@@H](O)[C@H](N)[C@@H]2O)C[C@@H]2O[C@](O)(C[C@@H](O)C[C@H]3O[C@@H]3/C=C/C(=O)O1)C[C@H](O)[C@H]2C(=O)O` was tested. Which Potency [1] did it give?
A: Its Potency is “inactive”.

Q: What about the Potency [2] of the same compound?
A: The Potency was “inactive”.

Q: Which results are given for `CC(O)(CC(=O)O)CC(=O)O[C@@H]1[C@@H](O)[C@H](OCCc2ccccc2)O[C@H](CO)[C@H]1O` (some centres not stated)?
A: Potency [1]: inactive; Potency [2]: inactive

Q: For `Cc1cn2c(N)c(Cl)cc(C(=O)NCC3CCN(CC(C)C)CC3)c2n1`, which Potency [1] is on record?
A: Its Potency is “inactive”.

Q: What about the Potency [2] of the same compound?
A: The Potency was “inactive”.

Q: How did the Potency [1] turn out when `CC(/C=C/C1(O)C(C)CC(O)CC1(C)C)OC1OC(CO)C(O)C(O)C1O` (configuration not stated) was run?
A: The Potency was “inactive”.

Q: And the Potency [2]?
A: Its Potency is “inactive”.

Q: Which results are given for `N[C@H]1C[C@H]1c1ccc(-c2cccc(O)c2)cc1`?
A: Potency [1]: inactive; Potency [2]: inactive

Q: For `C[C@H]1C[C@H]2[C@@H]3CCC4=CC(=O)C=C[C@]4(C)[C@@]3(F)[C@@H](O)C[C@]2(C)[C@@]1(O)C(=O)COP(=O)(O)O`, which Potency [1] is on record?
A: Its Potency is “inactive”.

Q: And the Potency [2]?
A: The Potency was “inactive”.

Q: Which results are given for `COc1c2c(c(C)c3c1C(=O)OC3)O[C@@]1(C)C[C@@H](O)[C@]34O[C@](OC)(CC[C@]3(C)[C@H]1C2)OC4(C)C`?
A: Potency [1]: inactive; Potency [2]: inactive

Q: Which Potency [1] does the source give for `CC(C)C(C#N)O[C@@H]1O[C@H](CO[C@@H]2OC[C@](O)(CO)[C@H]2O)[C@@H](O)[C@H](O)[C@H]1O` (some centres not stated) here?
A: Its Potency is “inactive”.

Q: And the Potency [2]?
A: Its Potency is “inactive”.

Q: With `CC1CCC2(C(=O)OC3OC(COC4OC(CO)C(O)C(O)C4O)C(O)C(O)C3O)CCC3(C)C(=CCC4C5(C)CCC(O)C(C)(C(=O)O)C5CCC43C)C2C1(C)O` (configuration not stated) as the compound, how does the Potency [1] read?
A: Its Potency is “inactive”.

Q: What about the Potency [2] of the same compound?
A: Its Potency is “inactive”.

Q: Which Potency [1] does the source give for `O=C(OCC12OC1C=CC(OC(=O)c1ccccc1)C2O)c1ccccc1` (configuration not stated) here?
A: Its Potency is “inactive”.

Q: And the Potency [2]?
A: Its Potency is “inactive”.
